# Measured values: ChEMBL document CHEMBL3988442, “University of Dundee, Small-Polar-MMV Screening Library” (2021)
# Screen size: about 38,000 compounds; about 1,200 (3.2%) showed an effect of 50% or more. The median lay at about -58%. The sample as a whole holds a higher share of strong results than the screen did.
# System: Plasmodium falciparum
# Assay: Calibr Malaria Delayed Death Assay SOP
# Format: functional, organism-based
# Design: scale not given: in the data most compounds retested in dose-response had high values
# Conditions: concentration 4.99e-06 (unit not given; other assays of the set use mol/L)
row,SMILES,Percent Effect [%]
1,Cn1nc(CNC(=O)C2CCN(S(C)(=O)=O)CC2)cc1C1CC1,-29.39
2,CC(C)C(=O)NCCC(=O)N1CCN(c2ccccn2)CC1,-182.3
3,CC(C(=O)NN1CCOCC1)n1nc(C(F)(F)F)c(Cl)c1C1CC1 (stereo not given),-94.38
4,CCc1nc(C(=O)N2CCOCC2)nn1-c1ccccc1Cl,-27.32
5,COc1ccc(C(C)=O)cc1CN1CCn2cccc2C1C (stereo not given),-51.16
6,Cn1cc(CN2CCCC23CCN(c2nc4ccccc4s2)CC3)cn1,50.94
7,O=C(O)C(F)(F)F.O=C(O)C(F)(F)F.c1ccc(CN2CCC3(CC2)CCN(c2ccccn2)C3)nc1,-1.583
8,Cc1cc(C(=O)NCc2cccnc2N2CCCC(O)C2)c(C)o1 (stereo not given),-87.63
9,CCc1ocnc1C(=O)N1CCOC(c2nc(C(C)C)n[nH]2)C1 (stereo not given),-32.06
10,COc1ccc(OCC2CCCN(c3nc(CO)cs3)C2)cc1 (stereo not given),-52
11,CC(C)(C)[S+]([O-])CCNC(=O)c1ccc(Cl)c2cccnc12 (stereo not given),-47.19
12,Cc1ccnc(N2CCC(NCCOc3ccccc3)CC2)n1,9.901
13,O=C(O)C(F)(F)F.O=C(c1cnccn1)N1CCCC2(CCN(Cc3ccsc3)C2)C1 (stereo not given),-36.03
14,CO[C@@H]1CCN(Cc2ccoc2)[C@@H]2CN(Cc3ccco3)C[C@@H]21.O=C(O)C(F)(F)F.O=C(O)C(F)(F)F,46.48
15,CC(C)Oc1ccc(C(=O)N2CCCC2c2cnn(C)c2)cn1 (stereo not given),-40.89
16,COc1ccc(-n2cccn2)c(CN2CCOCC(CN(C)C)C2)c1 (stereo not given),78.01
17,CN(C)[C@@H]1CO[C@H](CNC(=O)Nc2ccccc2)[C@H]1O,-62.35
18,CCOc1ccc2ccccc2c1CNCC1CCNCC1.Cl.Cl,91.29
19,COc1ccc(F)c(CN2CCCC(O)(CNC3CCCCC3)C2=O)c1 (stereo not given),69.02
20,Cc1sc2nc(C(F)(F)F)nc(N3CCC(NS(C)(=O)=O)CC3)c2c1C,27.92
21,Cc1cnc(N2C[C@H]3CCCC(N(C)Cc4ccccn4)[C@H]3C2)nc1.O=C(O)C(F)(F)F (stereo not given in full),-10.03
22,Cc1cc(N(Cc2cccs2)C2CC2)n2nc(C(F)(F)F)nc2n1,65.64
23,CNc1nc(C)cc(NCc2cc(C)cc3c(C)c(C)[nH]c23)n1,92.52

row,SMILES,Percent Effect [%]
1,NC(=O)C1CCN(C(=O)c2ccc(Sc3ccccn3)cc2)CC1,-20.82
2,O=C(CNc1ccccc1Cl)Nc1cc(-n2cnnn2)ccc1F,-95.2
3,CN(Cc1nnc(C2CC2)n1C)C1CCN(CCc2ccccc2)C1 (stereo not given),-85.28
4,N#Cc1ccc(NCc2cccc(OCC3CCCO3)c2)nc1 (stereo not given),-77.93
5,Cc1noc(C)c1CN1CC[C@H]2OCC[C@@]2(C(=O)NC2CCCC2)C1.O=C(O)C(F)(F)F,8.677
6,CCC(O)Cn1cc(C2=CCN(Cc3ccc(OC)cc3)CC2)cn1 (stereo not given),67.35
7,Cc1cc(NCC2CC(=O)Nc3ccccc32)nc(C)n1 (stereo not given),-157
8,CNC(=O)CC1CC2(CCNCC2)c2cc(F)ccc21 (stereo not given),-118.7
9,CC(C)c1nn(C)c(N(C)C)c1CNCC(O)c1ccccc1 (stereo not given),-60.19
10,CC(NCc1cn(CCC(N)=O)c2ccccc12)c1nncn1C (stereo not given),-188.2
11,O=C(C1CCCN1Cc1nc(-c2ccco2)no1)N1CCSCC1 (stereo not given),-120.3
12,CCc1nc(C2CCCN2CC(=O)Nc2cc(C)nn2C)no1 (stereo not given),-146.1
13,Cc1cc(N2CCC(O)(CN(C)C)C2)c2cc3c(cc2n1)OCO3 (stereo not given),89.44
14,CO[C@@H]1CCN(Cc2ccc(C)o2)[C@H]1Cc1ccccc1.O=C(O)C(F)(F)F,-53.14
15,CCc1ccc(C2c3nc[nH]c3CCN2Cc2nccn2CC)nc1 (stereo not given),89.79
16,CCC(CC)C(=O)NCCC(=O)N1CCN(c2ccccn2)CC1,-127.9
17,CCC(CO)NCc1ccc(-c2ccc(Br)cc2)o1.Cl (stereo not given),45.11
18,O=C(CCn1ccc2ccc(Br)cc21)/N=c1\[nH]nc(C2CCCO2)s1 (stereo not given),-91.4
19,COC(=O)c1cccn1C1CCN(C(=O)c2ccc(C)cc2O)CC1,-37.36
20,Cc1ccc(C(CNCc2nccn2C)N2CCOCC2)s1 (stereo not given),-32.15
21,FC(F)(F)c1n[nH]c2c1CN(CCc1ccccn1)CC2,-42.86
22,Cc1cc(I)c2c(c1)C(=O)C(CN1CCCC1)(CN1CCCC1)CO2,-91.39
23,O=C1CCCCCN1Cc1cccc(OC(F)F)c1,-103.2

row,SMILES,Percent Effect [%]
1,CC(C)CC(NC(=O)c1ccn(C)c(=O)c1)c1cccs1 (stereo not given),-80.8
2,CC1(C)CN(C(CNS(C)(=O)=O)c2ccc(Cl)cc2)CCO1 (stereo not given),-25.75
3,NC1(C(=O)NCC2CCCN(Cc3cccc4nonc34)C2)CCC1 (stereo not given),38.45
4,O=C(N1CCc2ccccc2CC1)C1(O)Cc2ccccc2C1,56.27
5,c1ccc(COC2CCN(Cc3cc4n(n3)CCCNC4)CC2)nc1,-20.17
6,Cc1cc(NC(=O)NCC2(O)CCCC2)ccn1,-130.9
7,Cn1cc(CN2C[C@H]3CCC[C@@H](CNc4ncccn4)[C@H]3C2)cn1.O=C(O)C(F)(F)F,-87.54
8,CN1CCN(c2ccc(Cl)cc2NC(=O)c2ccco2)CC1,41.12
9,CN(Cc1cccc(F)c1)C1CCN(CCc2ccccn2)CC1,-78.69
10,COc1ccc(NC2CCCN(Cc3cnc(N(C)C)s3)C2)cc1OC (stereo not given),-57.98
11,CC(CN1CCOC1=O)NC(=O)c1cccc2cc[nH]c12 (stereo not given),-144.8
12,CN(C)C(=O)N1CC2(CCNCC2)c2cc(Cl)ccc21.Cl,23.36
13,O=C(NCCc1cccc(Cl)c1)C1CCOCC1,-133.6
14,CN(Cc1ccccc1O)CC1CCCN(CCc2ccc(Cl)cc2)C1 (stereo not given),-82.77
15,CC(C)(C)C1CC(=O)Nc2c1cnn2Cc1ccco1 (stereo not given),-56.11
16,CC(C)Nc1ncnc2c1CCN(C(=O)c1ccccc1F)CC2.O=C(O)C(F)(F)F,-96.03
17,O=C(CCn1ccccc1=O)N1CCCC(COc2ccc(F)cc2)C1 (stereo not given),-62.32
18,Cc1cnn(CCNCC(O)c2ccc3c(c2)OCCO3)c1 (stereo not given),-44.13
19,Cc1nc(CN2CCCC(NCc3cccc4ccccc34)C2)no1 (stereo not given),57.02
20,Fc1ccc(C2CCCCN2Cc2cc(-c3ccccn3)no2)cc1 (stereo not given),-40.19
21,CCc1cccc2cc(CNCCCN3CCOCC3)c(=O)[nH]c12,-14.92
22,CCN(C(=O)C1=NN(c2ccccc2)C(=O)CN1)c1ccccc1,-71.25
23,c1cncc(-c2nc3c(c(NCC4(c5ccncc5)CC4)n2)CCC3)c1,-35.93

row,SMILES,Percent Effect [%]
1,CCOC(=O)N1CCN(C(=O)CCn2ccc3c(OC)cccc32)CC1,-55.78
2,CN1CCCN(C(=O)NCCNc2cnccn2)CC1,-4.347
3,CC(=O)Nc1ccc(-c2ccccc2CCN)cc1,-117.7
4,Cn1cc(C2COC3(CCN(C(=O)c4ccccn4)CC3)C2)cn1.O=C(O)C(F)(F)F (stereo not given),-70.09
5,Cc1n[nH]c(C)c1NC(=O)Nc1cccnc1N1CCCC1,-5.845
6,COc1ccc(CN2CCCC2)cc1Oc1ccc(NC(C)=O)cc1,-51.76
7,O=C(NCCc1cnccn1)c1cccc(S(=O)(=O)NC2CCOC2)c1 (stereo not given),-80.94
8,CC(CC(=O)N1CCCN(Cc2cscn2)CC1)n1cccc1 (stereo not given),4.954
9,CCN(Cc1cccc2c1OCO2)C(=O)NC1CC1,-37.14
10,O=C(O)C(F)(F)F.c1cnc(N2CCOC3(CCN(CC4CCOC4)CC3)C2)nc1 (stereo not given),-16.11
11,COCCc1noc(C2CCCN(c3nc(N)nc4c3CCCC4)C2)n1 (stereo not given),-100.3
12,Cc1cccc(N2CCN(CCCNC(=O)c3cn[nH]c3C)CC2)c1,-117.5
13,Cc1cc(CNCC2(O)CCOCC2)ccc1F,16.95
14,CO[C@H]1CCN(Cc2ccoc2)C[C@@H]1Cc1ccccc1.O=C(O)C(F)(F)F,66.03
15,Cc1nc(CN2C[C@@H]3CN(C(=O)Cc4ccccn4)C[C@@H]3C2)cs1.O=C(O)C(F)(F)F.O=C(O)C(F)(F)F,-48.37
16,Cc1ccc(C2CN(CCS(C)(=O)=O)CCO2)c(C)c1 (stereo not given),-57.06
17,COc1ccc(CN2CCCC(Cn3nc(C)nc3C)C2)cc1F (stereo not given),-17.07
18,CC1c2ncc(COCC3CC3)n2CCN1C(=O)c1ccnnc1 (stereo not given),2.24
19,COc1nccnc1-c1cc(NC2CCNCC2)nc2[nH]ccc12,-131.1
20,Fc1ccc(CN2CCCC(Cn3cncn3)C2)c2ncccc12 (stereo not given),-5.261
21,CC(C)OCCC(=O)N1CCN(CC(O)c2ccccc2)CC1 (stereo not given),-51.21
